Screens (PubChem)
Bim-Bcl-W: inhibitors of Bim-Bcl-W interaction, human | bead-based flow cytometry, Bim peptide-Bcl-W binding | inhibition, % at 10 µM | hit rate 0.02% among 190,000 | AID 952;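 also: 0% = bound tracer without compound and 100% = peptide blocker; higher means less fluorescent Bim peptide bound to Bcl-W beads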
Bfl-1 Bim block: inhibitors of Bim-Bfl-1 interaction, human; Q16548; Bead-based flow cytometry, Bim-Bfl-1 binding inhibition; inhibition, % at 10 µM; hit rate 0.12% among 190,000; AID 1008;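 also: 0% = wells without compound plus tracer and 100% = blocker peptide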
Bcl-2 Bim block: disrupts Bim peptide binding to human Bcl-2 | inhibition, % at 10 µM | Bead-based flow cytometry, Bim peptide-Bcl-2 binding | AID 950 | P10415 | hit rate 0.06% among 190,000; in the data active = inhibition above about 40%;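 also: 0% = no compound wells with probe peptide and 100% = reference peptide inhibitor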
Target sequence (P10415 whole entry, looked up): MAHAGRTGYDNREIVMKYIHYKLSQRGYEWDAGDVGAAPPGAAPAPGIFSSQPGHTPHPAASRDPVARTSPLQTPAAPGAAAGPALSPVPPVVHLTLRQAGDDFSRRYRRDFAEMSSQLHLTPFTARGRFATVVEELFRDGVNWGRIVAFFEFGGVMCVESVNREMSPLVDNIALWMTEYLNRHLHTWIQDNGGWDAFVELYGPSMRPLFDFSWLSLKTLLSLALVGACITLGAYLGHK
Bcl-B Bim block: human Bim-Bcl-B interaction inhibition | AID 951 | bead-based flow cytometry, Bim peptide-Bcl-B binding | Q9HD36 | hit rate 0.073% among 190,000 | inhibition, % at 10 µM;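 also: 0% = tracer peptide without compound and 100% = reference inhibitor peptide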
Bcl-XL Bim block: inhibitors of Bim-Bcl-XL interaction, human; Q07817; Bim peptide-Bcl-XL binding, bead flow cytometry, fluorescence; inhibition, % at 10 µM; hit rate 0.04% among 190,000; AID 1007
Target sequence (Q07817 whole entry, looked up): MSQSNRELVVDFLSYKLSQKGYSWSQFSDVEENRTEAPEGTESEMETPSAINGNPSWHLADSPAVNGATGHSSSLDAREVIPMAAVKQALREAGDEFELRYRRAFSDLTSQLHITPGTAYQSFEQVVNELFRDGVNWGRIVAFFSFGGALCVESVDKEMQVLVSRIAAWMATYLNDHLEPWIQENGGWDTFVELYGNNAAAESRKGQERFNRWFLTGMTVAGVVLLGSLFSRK
Wee1 stabilizer: blocks degradation of human Wee1 kinase | reporter increase, % at 5 µM | hit rate 1.2% among 220,000 | P30291 | AID 1321 | HeLa Luc-Wee1K328M stability, luciferase luminescence; 100% = proteasome inhibitor MG132 effect;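 active = activation above the mean of all tested compounds plus 3 SD, set per screening run, cut at about 8.8% in these data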;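 also: cells exposed to compound for 20 h before luminescence read; 0% = DMSO alone and 100% = MG132 at 30 µM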
Active calls of the source: *; nt = not tested or not shown. An excerpt weighted towards active compounds, which were near 1.4% of everything screened. Rule as the data show it, unless noted: active = inhibition above about 40%.

SMILES	Bim-Bcl-W	Bfl-1 Bim block	Bcl-2 Bim block	Bcl-B Bim block	Bcl-XL Bim block	Wee1 stabilizer
CCOC(=O)C1CCN(c2ncnc3c2cnn3-c2ccc(OC)cc2)CC1	-1	-2	-1	-3	-2	9.1*
O=C(NNC1CC(=O)N(c2ccc(Br)cc2)C1=O)c1cccnc1 (stereo not drawn)	-3	-7	-1	-1	0	-1
CN(C)/C=C/C(=O)c1ccc(Cl)cc1	0	-11	-10	-11	-8	11*
Cc1c(NC(=O)c2cccnc2C(=O)O)cccc1C(=O)O	-5	-14	-6	-11	-5	0
COc1cc2c(cc1OC)C(C)N(S(=O)(=O)c1cn(C)cn1)CC2 (stereo not drawn)	nt	nt	nt	nt	nt	9.4*
CCCn1c(=O)c(C(=O)NCc2ccncc2)c(O)c2ccccc21	0	0	0	1	-3	-3
COCCNC(=O)NC12CC3(C)CC(C)(CC(C)(C3)C1)C2	-1	-5	-3	-3	-1	4
Cc1cc(C)c(O)c(-c2cc(C(=O)Nc3c(C)n(C)n(-c4ccccc4)c3=O)[nH]n2)c1	nt	nt	nt	nt	nt	-2
Cc1nc2sccn2c1-c1csc(NCc2ccccc2)n1	0	-16	-5	-14	-9	4
CC(=O)OC[C@H]1O[C@H](CCO/N=C(\C)CCN2CCCc3nc(C)c(C)cc32)C=C[C@@H]1OC(C)=O	-5	-4	-6	-6	-3	9.6*
O=C(NCCc1ccccc1)Nc1cccc(Cl)c1	-3	-3	-1	-10	-5	-3
CC(=O)Nc1cc(-c2ccccc2)ccc1O	1	0	1	0	0	-3
O=C(NC1CCCCCC1)c1ccc(=O)n(Cc2ccccc2)n1	-1	-3	-4	-1	0	7
COc1nc(N2CCOCC2)nc(-n2cccc2)n1	1	-1	0	0	1	9.2*
Nc1c(C(=O)NC2CC2)sc2nc3c(c(-c4ccco4)c12)CC/C3=C/c1ccco1	34	56*	43*	34	29	-2
O=C(N/N=C/C=C/c1ccc(Br)cc1)C(O)c1ccccc1 (stereo not drawn)	-1	-4	-13	-5	-3	11*
Cc1ccc(CNC(=O)Nc2cccs2)cc1	-2	0	2	-3	-6	9.1*
COc1ccc2cc(C(=O)C3CCCN(C(=O)c4csnn4)C3)ccc2c1 (stereo not drawn)	1	-4	-4	-4	-4	0
CC(C)NC(=O)NC(=O)CSc1nncs1	5	4	0	-5	0	-2
Cc1cc(Nc2ccccc2C(=O)O)n(-c2ccc([N+](=O)[O-])cc2)n1	nt	nt	nt	nt	nt	3
O=C(NC1=NCCS1)c1ccc([N+](=O)[O-])cc1Cl	0	-7	-2	-6	0	-2
O=S(=O)(/C=C/c1ccccc1)Nc1ccc(N2CCOCC2)cc1	1	-5	-5	6	-4	10*
Nc1[nH]c(N=NC(=O)c2ccccc2)c2ccccc12	-2	-3	1	-4	-1	10*
CCS(=O)(=O)N1Cc2ccccc2CC1C(=O)Nc1nnc(SCc2ccc(F)cc2)s1 (stereo not drawn)	-1	0	0	0	-3	9.1*
COc1ccc(C)cc1NC(=O)CCN1CC(C)OC(C)C1 (stereo not drawn)	-3	-3	0	-4	-1	0
SMILES	Bim-Bcl-W	Bfl-1 Bim block	Bcl-2 Bim block	Bcl-B Bim block	Bcl-XL Bim block	Wee1 stabilizer
Cn1cc(Br)c(C(=O)Nc2sc3c(c2C#N)CCC3)n1	nt	nt	nt	nt	nt	10*
COC(=O)c1cc(-c2ccc3c(c2)OCO3)nc2ccccc12	0	-1	0	2	1	1
O=C(COC(=O)c1cccnc1Cl)NCc1ccco1	6	-2	4	3	0	-2
CCS(=O)(=O)N1CCC(C(=O)NCCCOC)CC1	-2	2	0	0	0	10*
Cc1ccc(C(=O)NC2CCN(S(=O)(=O)c3ccccc3)CC2)cc1	0	-8	0	-2	-2	3
Cc1ccc(NC(=O)N2CCCCC2)cc1[N+](=O)[O-]	nt	nt	nt	nt	nt	-1
Cc1cc(/C=C2\Sc3ccccc3N2C)cc(C)[n+]1CC1CCCO1 (stereo not drawn)	0	-2	0	-1	1	-3
COc1ccc(C2CC(c3cccs3)=NN2C(=O)COC(=O)c2cncc(Br)c2)cc1OC (stereo not drawn)	-1	-6	0	-7	-2	2
N#C/C(=C/c1ccc(C(=O)O)cc1)C(=O)Nc1ccccc1	2	6	4	5	2	9.0*
NS(=O)(=O)c1cccc(NC(=O)COC(=O)c2cc(-c3ccc(Cl)cc3)nc3ccccc23)c1	-4	0	-2	-4	-4	9.0*
O=C(/C=C/c1ccccc1Cl)c1ccccc(=O)c1O	38	54*	42*	2	31	1
O=C(CSc1nc2ncc(Cl)cc2[nH]1)NCC(=O)Nc1ccc(F)c(F)c1F	nt	nt	nt	nt	nt	4
CCOC(=O)C1=C(CC)Nc2ccccc2N=C1NC(=O)c1ccc(S(=O)(=O)N2CCOCC2)cc1	0	57*	78*	75*	4	0
O=C(Nc1cccnc1)C1(c2ccc(Cl)cc2)CCCC1	-2	-14	-10	-10	-9	-2
Cc1ccc(-c2nnn(CC(=O)N(c3cnc4ccccc4c3)C(C(=O)NC3CCCC3)c3ccncc3)n2)o1 (stereo not drawn)	-7	-8	-6	-2	-4	0
CC(=O)c1cccc(NC(=O)C(C)OC(=O)CNC(=O)c2ccc(C)s2)c1 (stereo not drawn)	-3	-5	-1	-6	-3	9.2*
O=C1c2ccccc2C(=O)c2cc(S(=O)(=O)Nc3ccccc3)ccc21	-5	-1	0	41*	-6	-2
CCCCCCCOC(=O)c1nc(Cl)c(Cl)c(N)c1Cl	-4	-2	-13	-8	-6	0
CC(C)(CO)Nc1nc(Cl)nc(NC2CCCCC2)n1	nt	nt	nt	nt	nt	-1
Cc1nc2scc(-c3ccccc3)c2c(=O)n1N=C1C=CC(=O)C=C1	19	40*	17	-1	4	4
Cc1nonc1NC(=O)CSc1nc2cc(Cl)ccc2c2c1CCCC2	-1	-5	-8	-1	-8	1
Cc1nc2ccccc2nc1OCc1ccc([N+](=O)[O-])cc1	-2	-4	0	-2	-2	10*
O=C(N/N=C/c1cccc(OC(=O)N2CCOCC2)c1)c1cccs1	0	-20	-7	-1	1	9.1*
COc1ccc(-c2cc(-c3ccccc3)n[nH]2)c(O)c1	0	-4	0	-2	-3	10*
C=CSc1sc(Cl)c(N2CCOCC2)c1[N+](=O)[O-]	-1	-3	-3	-6	-3	-4
Cc1nc([N+](=O)[O-])c(SCC(O)CCl)n1Cc1ccc(Cl)cc1 (stereo not drawn)	0	-5	-1	0	-5	1
O=C(O)c1ccccc1NN=C1CCCCC1	-4	-4	-6	-10	-7	9.8*
COc1cccc(C2CC(C(F)(F)F)n3ncc(C(=O)NC(C)(C)C)c3N2)c1 (stereo not drawn)	0	-17	-11	-7	-5	4
CCOC(=O)c1cc(CC)sc1/N=C/c1c(O)ccc2ccccc12	0	6	1	-10	-2	9.2*
O=C(/C=C/c1ccccc1)N1CCN(CCN2C(=O)c3cccc4cccc(c34)C2=O)CC1	-3	-2	-2	-5	-4	9.8*
